Source: PubChem BioAssay (several laboratories)
TWEAK-Fn14 inh = TWEAK-Fn14 signaling inhibition; TWEAK-stimulated Fn14 reporter cells, luciferase luminescence, 8 h; inhibition, % at 10 µM; actives 2% (n = 360,000); in the data active = inhibition above about 50%
HSF1 inh = HSF1 inhibition; NIH3T3-HGL HSE-luciferase, MG132-induced, luminescence 8 h; hits give low values; AID 2098; activity change, negative = inhibition, % at 7.5 µM (by protocol); actives 0.77% (n = 300,000);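 active = more than half of replicate wells show activity change below -50%, luminescence cut by over half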;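 note: luciferase reports HSF-1 transcriptional activity via heat shock element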
TROY signal inh = blocks TROY-dependent signaling in reporter cells. actives 0.98% (n = 360,000). inhibition, % at 10 µM. Q293 LMP1-TROYcd NF-kB luciferase reporter, 4 h. AID 1347056;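 active = compounds whose plate-normalised and pattern-corrected inhibition of the luciferase reporter signal at the single screening dose is 50% or more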
HSP90 inh = inhibitors of HSP90 luciferase refolding in rabbit reticulocyte lysate. AID 1789. luciferase refolding luminescence, 3 h. actives 0.91% (n = 290,000). inhibition, % at 5.6 µM;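 active = inhibition above the screen-wide mean plus 3 SD, computed separately per campaign, cut at about 16% in these data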;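 note: inhibitors lower the luminescence because luciferase stays unfolded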
HSF1 activator = increases HSF-1 driven luciferase reporter signal; NIH3T3-HGL HSF-1 luciferase reporter, MG132, 8 h; 100% = twice DMSO control signal; activation, % at 9 µM; actives 1.7% (n = 300,000); AID 504408;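 active = mean replicate activation of at least 50% with a set share of replicates each reaching 50%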
LMP1 NFkB inh = reduces LMP1-driven NF-kappaB luciferase signal | inhibition, % at 12.5 µM | actives 0.69% (n = 350,000) | AID 504558 | LMP1-induced NF-kappaB luciferase reporter cells, luminescence; in the data active = inhibition above about 41%
Large screens that a line does not name were inactive. Most compounds without a hit are left out; they make up all but 4.7% or so of the library.

COc1ccc(NC(=O)n2ncc3c(C)cccc32)cc1	HSF1 activator 60
O=C(OCc1ccc(Br)cc1)c1ccncc1	none
C#CCN1N=C(c2ccc(C)cc2)CSC1=O	none (no result: HSP90 inh, LMP1 NFkB inh)
CC(C)(C)NC(=O)CSc1nc2ccc(NC(=O)CSc3nnnn3Cc3ccccc3)cc2s1	TWEAK-Fn14 inh 73, TROY signal inh 50
COc1ccccc1C(=O)COC(=O)c1ccc(-n2cnnn2)cc1	none (no result: HSP90 inh)
Oc1cccc(/C=N/NC(=S)NCCN2CCOCC2)c1O	LMP1 NFkB inh 48
CN(C)c1ccc(C2NC(=O)c3ccccc3N2)cc1 (stereo not given)	TWEAK-Fn14 inh 62, HSF1 activator 78
C[C@H]1CN([C@@H](C)CO)C(=O)c2cc(Br)cnc2O[C@H]1CN(C)C(=O)Cc1ccccn1	none (no result: HSF1 inh, HSP90 inh, HSF1 activator)
C/C(N)=C(/C#N)C(=O)CSc1nnc(Nc2cccc(C)c2)s1	HSF1 activator 56
COc1cc2cncc(Cc3ccc(Cl)cc3)c2cc1OC	TWEAK-Fn14 inh 75, TROY signal inh 58 (no result: HSF1 inh, HSP90 inh, HSF1 activator)
CCC(C)C(=O)Nc1nc(C)c(-c2csc(Nc3ccccc3OC)n2)s1 (stereo not given)	none
c1cnc2nc(-c3ccc4c(c3)OCO4)cn2c1	none
COc1cc(C)ccc1S(=O)(=O)NC(=O)C1(C)CCN1C(=O)Cc1ccc(C(C)(C)C)cc1 (stereo not given)	none (no result: HSF1 inh, HSP90 inh, HSF1 activator, LMP1 NFkB inh)
Cc1cc(Br)cn2c(Cc3cccc(F)c3)c(-c3ccccc3)nc12	none (no result: HSF1 inh, HSP90 inh, HSF1 activator, LMP1 NFkB inh)
Cc1cc(-c2nnc(CCC(=O)N(C)Cc3cccc4ccccc34)o2)no1	HSF1 activator 64
Cc1cccc(NC(=O)c2onc3c2CCCC3)c1C	HSF1 activator 65
COc1ccc(N(CC(=O)Nc2ccccc2C(=O)N2CCCC2)S(=O)(=O)c2ccccc2)cc1	LMP1 NFkB inh 63
CC(C)NCC(O)COCc1ccc(Cl)cc1 (stereo not given)	HSF1 activator 53
COc1ccc(C(=O)Nc2nc3cc4c(cc3s2)OCCO4)c(OC)c1	HSF1 inh -61.2
CCN(CC(=O)Nc1c(F)cccc1F)C(=O)C1CCCO1 (stereo not given)	none (no result: HSF1 inh, HSP90 inh, HSF1 activator)
Clc1ccccc1N1CCN(c2ncnc3nc[nH]c23)CC1	HSP90 inh 58
COc1ccc(CC(=O)N2CCc3ccccc3C2)cc1	none
COc1ccccc1-n1cccc1C=O	TROY signal inh 90
COc1ccc(CN2C[C@@H](CO)O[C@@H](n3cnc4c(NCc5ccco5)ncnc43)C2)cc1	none (no result: HSF1 inh, HSP90 inh, HSF1 activator, LMP1 NFkB inh)
Cc1ccc(OCCSc2nc3ccccc3n2CCC(=O)O)c(C(C)C)c1	none (no result: HSF1 inh, HSP90 inh, HSF1 activator)
CCCc1nc2ccc(C)cn2c1Cc1ccsc1	none (no result: HSF1 inh, HSP90 inh, HSF1 activator, LMP1 NFkB inh)
COc1ccc2c(c1)C(c1ccc(C)o1)=NNC(c1cccnc1)=N2	none
CC1(C(=O)Nc2ccccc2)CCN1C(=O)CCc1ccc(Cl)cc1Cl (stereo not given)	none (no result: HSF1 inh, HSP90 inh, HSF1 activator, LMP1 NFkB inh)
CN(C)c1ccc(NC(=O)/C=C/c2ccccc2Cl)cc1	HSF1 activator 54
O=C(Nc1ccccn1)C(c1ccccc1)c1ccccc1	none (no result: HSF1 inh, HSP90 inh, HSF1 activator)
CCCNC(=O)c1oc2ccc3c(c2c1C)C=CC(C)(C)O3	none
O=C(CCCN1CCC(O)(c2cccc(C(F)(F)F)c2)CC1)c1ccc(F)cc1	none (no result: HSF1 inh, HSP90 inh, HSF1 activator)
O=C(N/N=C/C(Br)=C/c1ccccc1)c1cccnc1	HSF1 activator 82
CCOC(=O)Cn1cc(Cn2c3ccccc3c(=O)n2C(C)C)nn1	none (no result: HSF1 inh, HSP90 inh, HSF1 activator, LMP1 NFkB inh)
COCCN(C(=O)COC(=O)c1ccc(-c2ccccc2)cc1)c1c(N)n(Cc2ccccc2)c(=O)[nH]c1=O	none (no result: HSF1 inh, HSP90 inh, HSF1 activator)
Cc1cc(F)ccc1C(O)c1ncc(-c2cccc(OCc3ccccc3)c2)[nH]1 (stereo not given)	none (no result: HSF1 inh, HSP90 inh, HSF1 activator, LMP1 NFkB inh)
COc1ccc2c(c1OC)C(=O)OC2Nc1nc(-c2ccc([N+](=O)[O-])cc2)cs1 (stereo not given)	none
COc1ccc(-c2csc(C(C)(O)c3cccc(F)c3)n2)cn1 (stereo not given)	none (no result: HSF1 inh, HSP90 inh, HSF1 activator, LMP1 NFkB inh)
COC(=O)N/N=C/c1ccc(OCCSc2ccc(Cl)cc2)c(OC)c1	none
COc1cccc(C2CC(c3cccs3)=NN2C(=O)c2ccco2)c1O (stereo not given)	HSF1 activator 62.8
Nn1c(COc2ccccc2F)nnc1SCC(=O)NCC1CCCO1 (stereo not given)	none (no result: HSF1 inh, HSP90 inh, HSF1 activator)
Cc1ccc(Cl)cc1Nc1nc(-c2sc(NC(=O)c3ccco3)nc2C)cs1	none
CCN1CCN(CCCNC(=O)c2ccc(/C=C3/Sc4ccccc4N(Cc4ccccc4F)C3=O)cc2)CC1	TROY signal inh 60
CCN(c1cccc(C)c1)S(=O)(=O)c1ccc2c(c1)CCN2C(C)=O	TWEAK-Fn14 inh 93
Cc1sc2ncnc(N3CCC(C(=O)Nc4ccc(Cl)cc4Cl)CC3)c2c1C	none (no result: HSP90 inh)
O=Nc1c(O)c2ccccc2c2ccccc12	TWEAK-Fn14 inh 98 (no result: HSP90 inh)
C[C@@H]1CN([C@@H](C)CO)C(=O)CCCn2nncc2CO[C@H]1CN(C)S(=O)(=O)c1cccc(C#N)c1	none (no result: HSF1 inh, HSP90 inh, HSF1 activator)
O=C(O)c1ccccc1-c1ccc(C=c2sc3nc4cc(Br)cnc4n3c2=O)o1	TWEAK-Fn14 inh 54 (no result: HSF1 inh, HSP90 inh, HSF1 activator, LMP1 NFkB inh)
N#Cc1ccc(-c2nc3c4ccccc4ccn3c2Cc2cccc(Cl)c2)cc1	none (no result: HSF1 inh, HSP90 inh, HSF1 activator, LMP1 NFkB inh)
CCCC(C)NC(C)C(=O)NC1CCCC1 (stereo not given)	LMP1 NFkB inh 66
CC(=O)Oc1ccc(C(=O)NCCc2ccccc2)cc1	TWEAK-Fn14 inh 60
Cn1cc([N+](=O)[O-])c(C(=O)Nc2ccc(-c3nc4ccccc4o3)cc2)n1	HSF1 activator 284.5
CC(=NNC(=S)N1CCC1)c1ccccn1	LMP1 NFkB inh 50 (no result: HSF1 inh, HSP90 inh, HSF1 activator)
O=C(COC(=O)c1ccco1)c1ccc(F)cc1	none
CN1CCCCC1(C)C(=O)NCc1cc(Cl)ccc1F (stereo not given)	none (no result: HSF1 inh, HSP90 inh, HSF1 activator, LMP1 NFkB inh)
Cc1cccc(N2CCN(S(=O)(=O)c3c(C)[nH]c(C)c3C(=O)N3CCCC3)CC2C)c1 (stereo not given)	HSF1 activator 54.6
COC(=O)C12OCC34C(CC5C(C)=C(O)C(=O)CC5(C)C3C(O)C1O)OC(=O)C(OC(=O)C=C(C)C)C24 (stereo not given)	TWEAK-Fn14 inh 95, TROY signal inh 85, LMP1 NFkB inh 85 (no result: HSF1 inh, HSP90 inh, HSF1 activator)
Cc1cccc(Nc2nc(N)c([N+](=O)[O-])c(NCc3ccco3)n2)c1	none
O=C(Nc1ccccc1)C1=C(O)CC(c2ccoc2)CC1=Nc1ccccc1 (stereo not given)	HSF1 activator 86.0
COC(=O)N/N=C/c1cccc(OCCSc2ccc(Cl)cc2)c1	HSF1 activator 56.5
CC(=O)NCCc1ccc(C(=O)COC(=O)c2ccco2)cc1	TWEAK-Fn14 inh 56 (no result: HSF1 inh, HSP90 inh, HSF1 activator)
